# Source: PubChem BioAssay (National Center for Advancing Translational Sciences (NCATS))
# Sampled rows, rich in hits. Any-hit rate of the full collection: about 0.39%.
# AT treatment = qHTS Assay for Identifying a Potential Treatment of Ataxia-Telangiectasia; F2112 A-T fibroblasts, KAP-1 phosphorylation AlphaLISA; neocarzinostatin DNA damage 30 min before lysis; Potency, µM (titrated, usually from 57.5 µM), for inactives: top-dose activation, hits mostly activators; 320,000 compounds, 0.19% hits; AID 485349, 2010; also: % of control where 0% means no effect; nearly all actives have a fitted effect of over 45% in size
#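 hTERT-immortalized A-T patient fibroblasts (F2112), 500 cells/well in OPTI-MEM, 1% FBS, got compounds for 60 min, then NCS for 30 min at 37C. Lysates were then assayed for phospho-KAP-1 by AlphaLISA (anti-pKAP1 donor, anti-KAP1 acceptor beads), 6 hr at 25C.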
# Pin1 inh = qHTS Assay to Find Inhibitors of Pin1; Peptidyl-prolyl cis-trans isomerase NIMA-interacting 1 (Homo sapiens), Q13526; Pin1 FP peptide displacement, HiFluor488, 10 min; Potency, µM (doses to about 115 µM), for the others: at the top dose activity, negative = inhibition, hits mostly inhibitors; 390,000 compounds, 0.009% hits; AID 504891, 2011; active = well fitted inhibition curve with a large enough effect in the polarisation, with a control signal flat, not every such curve was filed as active; inconclusive = small, poorly fitted or top-dose-only effect, or effect the other way, or a change in a side signal; inactive = no such curve, though single readings can be large or run the other way; the % refers to the polarisation; also: % is scaled to controls: 0 for no effect and ±100 for the full control effect
# Target sequence (Q13526 whole entry, looked up): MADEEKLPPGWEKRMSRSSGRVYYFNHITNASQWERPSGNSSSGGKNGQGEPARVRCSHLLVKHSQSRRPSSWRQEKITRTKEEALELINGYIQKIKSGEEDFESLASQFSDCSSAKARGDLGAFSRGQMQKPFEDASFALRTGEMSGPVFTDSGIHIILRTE
# PKM2 act = qHTS Assay for Activators of Human Muscle isoform 2 Pyruvate Kinase; 260,000 compounds, 0.34% hits; Pyruvate kinase PKM (Homo sapiens), P14618; purified PKM2, Kinase-Glo ATP luminescence, activation; response scale: 0% is enzyme alone, no compound; Potency, µM (highest dose often 57.5 µM), for inactives: at the top dose activation, usual class: activators; also: % is scaled to controls: 0 for no effect and ±100 for the full control effect; nearly all actives have a fitted effect of over 55% in size
# Target sequence (P14618 whole entry, looked up, canonical isoform): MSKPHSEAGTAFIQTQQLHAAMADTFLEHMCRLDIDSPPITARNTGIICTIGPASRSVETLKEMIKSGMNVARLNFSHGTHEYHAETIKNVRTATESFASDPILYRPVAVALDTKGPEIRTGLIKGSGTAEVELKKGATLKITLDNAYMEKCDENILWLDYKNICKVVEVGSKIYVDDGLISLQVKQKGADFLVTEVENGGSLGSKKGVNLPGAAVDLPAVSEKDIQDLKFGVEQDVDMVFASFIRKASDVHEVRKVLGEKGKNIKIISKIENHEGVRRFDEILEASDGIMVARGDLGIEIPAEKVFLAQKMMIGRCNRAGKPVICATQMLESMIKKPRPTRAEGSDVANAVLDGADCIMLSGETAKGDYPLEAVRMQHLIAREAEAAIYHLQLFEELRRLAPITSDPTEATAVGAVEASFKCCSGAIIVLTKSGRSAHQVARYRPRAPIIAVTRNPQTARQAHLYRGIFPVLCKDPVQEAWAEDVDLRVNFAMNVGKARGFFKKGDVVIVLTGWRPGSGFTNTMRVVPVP
#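 ATP formation by purified human PK-M2, quantified via coupled luciferase luminescence after 1 h at room temperature with 0.1 mM ADP and 0.5 mM PEP final.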
# TSG101-PTAP inh = qHTS Assay for Iinhibitors of HIV-1 Budding by Blocking the Interaction of PTAP/TSG101; Potency, µM (series often up to 115 µM), for the others: at the highest dose activity change, negative = inhibition, hits mostly inhibitors; AID 493005, 2010; 340,000 tested, under 10 active; Fluorescence polarization, FITC-PTAP peptide / Tsg101 binding; active = well fitted inhibition curve with a large enough effect in the main read-out, with a control signal flat, not every such curve was filed as active; inconclusive = small, poorly fitted or top-dose-only effect, or effect the other way, or a change in a side signal; inactive = no such curve, though single readings can be large or run the other way; also: % of control where 0% means no effect
#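 Tsg101 binding domain (10 uM final) was mixed with compound and a FITC-labeled PTAP peptide (50 nM final) in HEPES pH 7.5 buffer with NaCl, Tween 20, EDTA and TCEP; fluorescence polarization was read after 20 min at r.t.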
# * = called active by the depositor; u = inconclusive; x = no result shown; [ ] = another dose, or the depositor's remark. Unless noted, calls follow the shape of the dose curve; as a rule, active = well fitted activation curve with a large enough effect; inconclusive = small, poorly fitted or top-dose-only effect; inactive = no such curve, though single readings can be large or run the other way. Potency is read from the fitted curve at half-maximal effect.
SMILES,AT treatment,Pin1 inh,PKM2 act,TSG101-PTAP inh
CC1(C)Cc2c(c(N3CCOCC3)nc3sc(C(N)=O)c(N)c23)CO1,22µM*,-8%,10%,-1%
Cc1ccc(NS(=O)(=O)c2c(C)nc3sccn3c2=O)cc1,3%,13%,10µM*,-7%
Cc1cccc(Cn2c(NCCO)nc3c2c(=O)n(C)c(=O)n3C)c1,32µM*,2%,3%,1%
O=c1[nH][nH]c(=O)c2c(NS(=O)(=O)c3ccccc3)cccc12,2%,4%,11µM*,0%
COc1ccc(-c2nc3n(c2C)Cc2ccccc2-3)cc1,22µM*,11%,-3%,-7%
CN(C)/C=C(\C(=O)c1ccc(F)cc1F)c1nnnn1-c1ccccc1,-6%,-1%,16µM*,0%
CCNc1nc(NCC)nc(OCCOC(=O)Nc2ccccc2)n1,5%,-4%,5%,-2%
CCc1ccc(CCC(=O)Nc2nccs2)o1,23%,-1%,-2%,0%
C=CCSc1nc2ccccc2n1C(=O)/C=C/c1ccc(OC)c(OC)c1,32µM*,-16%,-7%,0%
COc1cc(NS(=O)(=O)c2cc3[nH]c(=O)c(=O)[nH]c3cc2C)cc(OC)c1OC,-2%,-3%,7.1µM*,-5%
Cc1ccn2c(NC3CCCCC3)c(-c3cccc(-c4cccc(Cl)c4)c3)nc2c1,25µM*,49%,x,x
Cc1nn(S(=O)(=O)c2cccs2)c(C)c1Sc1ccc([N+](=O)[O-])cc1,3%,-2%,3%,-4%
Clc1ccccc1Cn1nnc2c(NCC3CC3)ncnc21,-16%,0%,8.9µM*,-2%
Cc1nn(S(=O)(=O)c2cccs2)c(C)c1Sc1ccccc1,7%,x,16µM*,x
Cc1c(O)ccc2cc(S(=O)(=O)c3ccccc3)c(=O)oc12,13µM*,u,x,0%
O=c1[nH]c(N/N=C\c2ccc3c(c2)OCO3)nc2ccccc12,5%,-3%,-14%,-1%
c1ccc(-c2nnc(CN3CCCCC3)o2)cc1,45µM*,2%,x,-1%
Cc1ccc(Cl)cc1NS(=O)(=O)c1cc2c(cc1F)NC(=O)CC2,x,-7%,x,x
COc1ccc2c(c1)C(C)CC(C)(C)N2C(=O)CSc1ncn[nH]1 (stereo not drawn),20µM*,3%,-2%,-3%
CCCCCCc1cc2cc(S(=O)(=O)c3ccc(F)cc3)c(=O)oc2cc1O,28µM*,u,8%,0%
COc1cccc(C2C(C#N)=C(NC(=O)CCc3ccccc3)Oc3ccc4ccccc4c32)c1 (stereo not drawn),x,-5%,x,x
Cc1cc2nn(-c3ccc(F)cc3)nc2cc1N,25%,-6%,-1%,0%
CN1CCCN(S(=O)(=O)c2ccc3ccccc3c2)CC1,-3%,-12%,20µM*,-3%
CC(=O)Nc1ccc(C2CC(c3ccc(Cl)cc3)=NN2c2ccccc2)cc1 (stereo not drawn),25µM*,-6%,x,0%
CCCNC(=O)C1CC(c2cccc(F)c2)=NO1 (stereo not drawn),10%,0%,-2%,-3%
SMILES,AT treatment,Pin1 inh,PKM2 act,TSG101-PTAP inh
CCOC(=O)c1c(-c2ccccc2)oc2ccc(OCC(O)CNCCN(C)C)cc12 (stereo not drawn),40µM*,-5%,x,-2%
COc1ccc(C2Nc3ccccc3C(=O)N2Cc2ccccc2)cc1COc1cccc(Cl)c1 (stereo not drawn),x,19%,x,x
Cc1ccc(-n2ncc3c(N4CCCC4)ncnc32)c(C)c1,4%,9%,25µM*,2%
COC(=O)CCC(=O)N1CCc2cc(S(=O)(=O)N3CCc4ccccc43)ccc21,3%,12%,13µM*,-1%
O=C(NCCOC(=O)c1ccc(S(=O)(=O)N2CCOCC2)cc1)c1cccnc1,-3%,-10%,10%,-4%
CCOC(=O)N1CCN(C(=O)Nc2ccc3nccnc3c2)CC1,x,0%,5%,-6%
COc1ccc(Cl)cc1S(=O)(=O)N1CCN(S(=O)(=O)c2ccc3c(c2)OCCO3)CC1,x,10%,x,x
COc1cc(/C=C/C(=O)OCC(=O)Nc2ccc(C)cc2[N+](=O)[O-])ccc1O,-3%,-2%,18µM*,1%
COc1cc(/C=C2\CCOC2=O)cc(OC)c1OC,1µM*,-1%,4%,-1%
O=C1CCc2cc(S(=O)(=O)Nc3ccc(Cl)c(Cl)c3)ccc2N1,x,-1%,x,x
C/C=C/C=C/C(=O)N1CC2(CC(c3cccc(NC(=O)CCCCC)c3)=NO2)C[C@H]1C(N)=O (stereo partly drawn),-23%,5%,7.9µM*,-9%
CC12CCC(C(=O)NNc3ccc([N+](=O)[O-])cc3)(OC1=O)C2(C)C (stereo not drawn),10µM*,3%,-1%,0%
CN1C(=O)Cc2cc([S+](=O)([O-])N3CCN([S+](=O)([O-])c4c(F)cccc4F)CC3)ccc21,x,-1%,x,x
O=S(=O)(c1ccccc1)N1CCN(c2nccc(-c3cccs3)n2)CC1,x,38%,x,x
Cc1ccc(NS(=O)(=O)c2cc3c(cc2Cl)CCC(=O)N3)cc1C,x,-1%,x,x
CCc1nnc(NS(=O)(=O)c2ccc(NC(=O)OC)cc2)s1,-3%,0%,28µM*,-1%
CCOC(=O)Cc1c(C)c2ccc(N(CC)CC)cc2oc1=O,25µM*,-3%,-2%,-3%
Cc1cc2c(s1)c1cnn(Cc3ccc(Br)cc3)c(=O)c1n2C,x,4%,x,x
CCCn1nc(NC(=O)c2cccs2)c2cc3cc(OC)ccc3nc21,u,5%,7%,-1%
Cc1ccc(NS(=O)(=O)c2ccc3c(c2)CCC(=O)N3)cc1Cl,x,-2%,x,x
CCCC(=O)Nc1nn(CCC)c2nc3ccccc3cc12,28µM*,19%,1%,-5%
COc1ccc(-c2ccc3ncnc(NCC4CCCO4)c3c2)cc1OC (stereo not drawn),x,-2%,x,x
COc1ccc(C2CC(c3ccccc3)=NN2c2ccc(/C=N/NC(=O)c3ccncc3)cc2)cc1 (stereo not drawn),-1%,u,0%,9%
O=C(CSc1nnc(-c2cccnc2)s1)Nc1cccc(C(=O)O)c1,4%,-9%,-13%,-4%
CC(=O)Nc1ccc(C2=NN(c3ccccc3)C(c3ccccc3)C2)cc1 (stereo not drawn),22µM*,-7%,x,-7%
CCOC(=O)c1c(-c2ccccc2)oc2ccc(OCC)cc12,13%,1%,-5%,-3%
O=C(O)c1ccccc1/C=N/NC(=O)c1cc(-c2ccco2)nc2ccccc12,-14%,u,25µM*,-3%
Cc1cccc(NC(=O)CS(=O)(=O)c2c[nH]c3ccccc23)c1C,-3%,10%,25µM*,-3%
